Data: PubChem BioAssay (NCATS)
Inconclusive results are not listed. Calls of active or inactive are those of the source. Unless noted, the call rests on the fitted dose curve; in most records, active means well fitted cell-killing curve with a large enough effect; inconclusive means small, poorly fitted or top-dose-only effect; inactive means flat fitted curve, though single readings scatter.

What was measured:
[1] = Cell Viability - LYMP2-002 (AID 977);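 further: series mostly up to about 92 µM; compound exposure lasted 24 h at 37 °C; plate controls were DMSO only for no effect and 92 µM tetraoctylammonium bromide for full effect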
Method in brief: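 Cytotoxicity is scored as concentration-dependent loss of cellular ATP in a human lymphoblastoid line after 24 hr compound treatment at 37 C. AC50 is obtained by modelling concentration-response data with the Hill equation.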

[2] = Cell Viability - LYMP2-006 (AID 978); further: series mostly up to about 92 µM; on the % scale 0 is the no-effect control and ±100 the full control effect; nearly all actives have a fitted effect of over 60% in size
Method in brief: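 Human lymphoblastoid cells (LYMP2-006), 2500/well in complete medium, were treated with compound for 24 hr at 37 C. Cellular ATP was read by CellTiter-Glo luminescence after 30 min, and AC50 values came from Hill-equation fits of concentration-response data.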

[3] = Cell Viability - LYMP2-007 (AID 979);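 further: cells exposed to compound for 24 h before reading; 0% = DMSO only and the negative end = 92 µM tetraoctylammonium bromide; nearly all actives have a fitted effect of over 60% in size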
Method in brief: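 Human lymphoblastoid LYMP2-007 cells (2500/well) preincubated 5 h at 37 C, then treated 24 h at 37 C in complete medium. Viability by CellTiter-Glo ATP luminescence after 30 min at room temperature; AC50 from Hill fits.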

[4] = Cell Viability - LYMP2-008 (AID 980); further: on the % scale 0 is the no-effect control and ±100 the full control effect; nearly all actives have a fitted effect of over 60% in size
Method in brief: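 LYMP2-008 lymphoblastoid cells (2500/well) plated 5 h, then treated 24 h at 37 C in complete medium. Viability read as intracellular ATP by CellTiter-Glo luminescence after 30 min at room temperature; AC50 from Hill fits.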

[5] = Cell Viability - LYMP2-010 (AID 981); further: on the % scale 0 is the no-effect control and ±100 the full control effect; nearly all actives have a fitted effect of over 55% in size
Method in brief: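 Human lymphoblastoid LYMP2-010 cells (2500/well) treated 24 h at 37 C in complete medium; viability read as intracellular ATP by CellTiter-Glo luminescence. AC50 from Hill fits of concentration-response data; tetraoctylammonium bromide positive control.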

[6] = Cell Viability - LYMP2-012 (AID 982);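 further: cellular ATP by luciferase luminescence where a drop means cytotoxicity; cells exposed to compound for one day before reading; 0% = DMSO only and full loss = 92 µM tetraoctylammonium bromide; nearly all actives have a fitted effect of over 55% in size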
[7] = Cell Viability - LYMP2-014 (AID 983);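 further: series mostly up to about 92 µM; plate controls were DMSO only for no effect and 92 µM tetraoctylammonium bromide for full effect; nearly all actives have a fitted effect of over 50% in size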
Method in brief: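 LYMP2-014 human lymphoblastoid cells, 2500/well, treated 24 h at 37 C in complete medium; viability by CellTiter-Glo ATP luminescence after 30 min at room temperature. AC50 from Hill fits of qHTS concentration-response; tetraoctylammonium bromide positive control.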

[8] = Cell Viability - LYMP2-016 (AID 984); further: on the % scale 0 is the no-effect control and ±100 the full control effect; nearly all actives have a fitted effect of over 55% in size
Method in brief: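 Human lymphoblastoid LYMP2-016 cells, 2500 per well, treated with compounds for 24 h at 37 C. Viability read as intracellular ATP by CellTiter-Glo luminescence after 30 min at room temperature; AC50 from Hill fits of concentration-response.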

[9] = Cell Viability - LYMP2-018 (AID 985);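 further: compound exposure lasted 24 hr at 37 °C; plate controls were DMSO only for no effect and tetraoctylammonium bromide at 92 µM for full effect; nearly all actives have a fitted effect of over 50% in size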
Method in brief: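 Human lymphoblastoid LYMP2-018 cells, 2500/well, settled 5 hr at 37 C then exposed to compound 24 hr at 37 C; intracellular ATP measured by CellTiter-Glo luminescence. AC50 from Hill-equation concentration-response fits.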

[10] = Cell Viability - LYMP2-020 (AID 986);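 further: series mostly up to about 92 µM; plate controls were DMSO only for no effect and tetraoctylammonium bromide at 92 µM for full effect; nearly all actives have a fitted effect of over 55% in size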
Method in brief: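 Human lymphoblastoid LYMP2-020 cells (2500/well) preincubated 5 h at 37 C, then treated 24 h at 37 C. Viability measured as intracellular ATP by CellTiter-Glo luminescence after 30 min at room temperature; AC50 from Hill fits.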

[11] = Cell Viability - LYMP2-022 (AID 987)
Method in brief: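 LYMP2-022 lymphoblastoid cells (2500/well, complete medium) were treated with compounds for 24 hours at 37 C; intracellular ATP was then read by CellTiter-Glo luminescence after 30 min at room temperature. AC50 values were derived from Hill-equation fits.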

[12] = Cell Viability - LYMP2-024 (AID 988);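 further: plate controls were DMSO only for no effect and 92 µM tetraoctylammonium bromide for full effect; nearly all actives have a fitted effect of over 60% in size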
Method in brief: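 Human lymphoblastoid LYMP2-024 cells (2500/well) rested 5 hr, then treated with compound for 24 hr at 37 C in complete medium. Viability was measured as intracellular ATP by CellTiter-Glo luminescence. AC50 values came from Hill-equation fits.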

[13] = Cell Viability - LYMP2-026 (AID 989); further: on the % scale 0 is the no-effect control and ±100 the full control effect; nearly all actives have a fitted effect of over 50% in size
Method in brief: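 Human lymphoblastoid LYMP2-026 cells, 2500/well, exposed to compound 24 h at 37 C in complete medium. Viability as intracellular ATP by CellTiter-Glo luminescence; AC50 from Hill fits of qHTS concentration-response.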

[14] = Cell Viability - LYMP1-002 - Assay at 24 hr (AID 993); further: on the % scale 0 is the no-effect control and ±100 the full control effect
Method in brief: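 Human lymphoblastoid LYMP1-002 cells (2500/well) treated 24 h at 37 °C; viability as intracellular ATP by CellTiter-Glo luminescence. Tetraoctylammonium bromide as positive control; AC50 from Hill-equation fits of qHTS concentration-response.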

[15] = Cell Viability - LYMP1-002 - Assay at 40 hr (AID 994)
Method in brief: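 LYMP1-002 human lymphoblastoid cells (2500/well, complete medium) were treated with compounds for 40 hr at 37 C. Intracellular ATP was measured by CellTiter-Glo luminescence, and AC50 values came from Hill-equation fits of concentration-response data; tetraoctylammonium bromide was the positive control.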

[16] = biological target: Estrogen receptor (Homo sapiens) (UniProt P03372); assay: qHTS assay for small molecule antagonists of estrogen receptor alpha signaling (AID 588513; active means well fitted curve in the direction sought with a large enough effect in the signal ratio, with a control signal flat, not every such curve was filed as active; the % refers to the signal ratio; further: on the % scale 0 is the no-effect control and ±100 the full control effect)
Sequence of Estrogen receptor (Homo sapiens) (P03372 whole entry, looked up): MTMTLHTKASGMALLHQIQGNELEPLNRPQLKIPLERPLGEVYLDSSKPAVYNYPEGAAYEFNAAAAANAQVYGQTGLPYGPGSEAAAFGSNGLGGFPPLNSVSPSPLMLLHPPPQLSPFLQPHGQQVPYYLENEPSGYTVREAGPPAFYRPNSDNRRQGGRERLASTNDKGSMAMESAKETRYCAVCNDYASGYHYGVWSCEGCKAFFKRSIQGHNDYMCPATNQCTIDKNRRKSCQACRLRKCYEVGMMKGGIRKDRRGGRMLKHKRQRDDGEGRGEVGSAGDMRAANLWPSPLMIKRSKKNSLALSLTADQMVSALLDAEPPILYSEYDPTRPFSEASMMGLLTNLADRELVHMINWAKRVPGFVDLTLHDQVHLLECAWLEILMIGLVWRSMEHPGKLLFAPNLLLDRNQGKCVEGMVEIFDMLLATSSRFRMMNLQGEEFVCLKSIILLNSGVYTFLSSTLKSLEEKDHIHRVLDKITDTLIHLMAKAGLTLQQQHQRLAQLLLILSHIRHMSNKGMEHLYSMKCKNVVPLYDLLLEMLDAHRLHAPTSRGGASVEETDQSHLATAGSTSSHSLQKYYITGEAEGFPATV
Method in brief: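 ER-alpha-UAS-bla GripTite HEK 293 cells in 2% charcoal/dextran-treated FBS medium; compounds titrated (1:2, duplicate), then stimulated with 0.5 nM 17-beta-estradiol for 18 h at 37C. CCF4 beta-lactamase fluorescence; Hill-fit IC50 and efficacy.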

[17] = biological target: Estrogen receptor (Homo sapiens) (UniProt P03372); assay: qHTS assay for small molecule agonists of estrogen receptor alpha signaling (AID 588514; calls by dose curve;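 further: 0% = vehicle only and 100% = reference agonist; nearly all actives have a fitted effect of over 70% in size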)
Method in brief: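 ER-alpha-UAS-bla GripTite HEK293 cells, 5000/well in 2% charcoal/dextran-stripped FBS medium, treated with compound titrations 18 h at 37 C. CCF4 beta-lactamase read by fluorescence after 2 h RT; normalised to 20 nM 17-beta-estradiol (100%) and DMSO (0%), Hill fit for EC50 and efficacy.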

[18] = biological target: Androgen receptor (Homo sapiens) (UniProt P10275); assay: qHTS assay for small molecule antagonists of androgen receptor signaling (AID 588516; active means well fitted curve in the direction sought with a large enough effect in the signal ratio, with a control signal flat, not every such curve was filed as active; the % refers to the signal ratio; further: on the % scale 0 is the no-effect control and ±100 the full control effect)
Sequence of Androgen receptor (Homo sapiens) (P10275 whole entry, looked up): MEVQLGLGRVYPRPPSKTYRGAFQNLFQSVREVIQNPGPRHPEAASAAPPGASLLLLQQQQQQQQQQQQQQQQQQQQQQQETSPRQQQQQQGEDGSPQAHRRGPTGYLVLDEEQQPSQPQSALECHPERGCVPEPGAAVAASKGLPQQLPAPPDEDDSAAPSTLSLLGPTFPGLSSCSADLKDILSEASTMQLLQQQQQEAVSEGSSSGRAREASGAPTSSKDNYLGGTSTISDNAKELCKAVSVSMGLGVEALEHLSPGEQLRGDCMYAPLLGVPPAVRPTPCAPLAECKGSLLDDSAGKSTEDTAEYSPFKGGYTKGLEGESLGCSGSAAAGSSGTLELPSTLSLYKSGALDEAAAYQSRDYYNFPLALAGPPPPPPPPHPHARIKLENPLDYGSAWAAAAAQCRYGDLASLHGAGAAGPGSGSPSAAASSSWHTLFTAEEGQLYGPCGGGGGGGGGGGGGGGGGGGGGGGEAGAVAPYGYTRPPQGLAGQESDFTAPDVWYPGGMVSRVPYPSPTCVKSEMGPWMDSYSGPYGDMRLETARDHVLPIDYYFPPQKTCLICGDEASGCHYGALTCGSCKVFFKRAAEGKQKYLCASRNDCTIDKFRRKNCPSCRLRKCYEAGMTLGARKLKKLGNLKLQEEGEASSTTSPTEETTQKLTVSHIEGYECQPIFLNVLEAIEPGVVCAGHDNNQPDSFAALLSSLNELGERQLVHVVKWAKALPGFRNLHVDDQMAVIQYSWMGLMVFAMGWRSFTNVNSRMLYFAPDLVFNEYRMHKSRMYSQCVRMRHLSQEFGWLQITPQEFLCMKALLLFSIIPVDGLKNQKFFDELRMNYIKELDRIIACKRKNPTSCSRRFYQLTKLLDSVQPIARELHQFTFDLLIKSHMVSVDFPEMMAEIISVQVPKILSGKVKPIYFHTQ
Method in brief: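 AR-UAS-bla GripTite HEK 293 cells (2000/well) treated with compound titrations plus 10 nM R1881 for 16 h at 37C. Beta-lactamase read by CCF4 FRET (460/530 nm); IC50 from Hill fits, normalized to R1881 and DMSO control wells.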

[19] = biological target: Androgen receptor (Homo sapiens) (UniProt P10275); assay: qHTS assay for small molecule agonists of androgen receptor signaling (AID 588515; active means well fitted curve in the direction sought with a large enough effect in the signal ratio, with a control signal flat; the % refers to the signal ratio; further: on the % scale 0 is the no-effect control and ±100 the full control effect); settings: AR-UAS-bla HEK293, beta-lactamase ratio, agonist 16 h; active compounds read high
Method in brief: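 EC50 and efficacy came from Hill fits of titrations (up to 92 uM) normalized to 30 nM R1881 as 100% and DMSO as 0%. Compound exposure was 16 h at 37 C on AR-UAS-bla HEK293 cells, with a 405/460/530 nm CCF4 fluorescence read.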

Nc1cccc(N)c1
inactive: Potency [1] | Potency [2] | Potency [3] | Potency [4] | Potency [5] | Potency [6] | Potency [7] | Potency [8] | Potency [9] | Potency [10] | Potency [11] | Potency [12] | outcome [13] | Potency [14] | Potency [15]

CC(=O)OCc1ccco1
inactive: Potency [1] | Potency [2] | Potency [3] | Potency [4] | Potency [5] | Potency [6] | Potency [7] | Potency [8] | Potency [9] | Potency [10] | Potency [11] | Potency [12] | outcome [13] | Potency [15] | outcome [16] | Potency [17]

O=C1C=CCCC1
inactive: Potency [1] | Potency [2] | Potency [6] | Potency [8] | Potency [9] | Potency [10] | Potency [11] | Potency [12] | outcome [13] | Potency [15] | outcome [16] | Potency [17]

CCC(C)(C)C
inactive: Potency [1] | Potency [2] | Potency [4] | Potency [5] | Potency [6] | Potency [7] | Potency [8] | Potency [9] | Potency [10] | Potency [11] | Potency [12] | outcome [13] | Potency [14] | Potency [15] | outcome [16] | Potency [17]

N#Cc1ccccc1
inactive: Potency [1] | Potency [2] | Potency [3] | Potency [4] | Potency [5] | Potency [6] | Potency [7] | Potency [8] | Potency [9] | Potency [10] | Potency [11] | Potency [12] | outcome [13] | Potency [14] | Potency [15]

Cc1cccc([N+](=O)[O-])c1C(=O)O
inactive: Potency [1] | Potency [2] | Potency [3] | Potency [4] | Potency [5] | Potency [6] | Potency [7] | Potency [8] | Potency [9] | Potency [10] | Potency [11] | Potency [12] | outcome [13] | Potency [14] | Potency [15] | outcome [16] | Potency [17]

O=C(O)CNC(=O)c1ccc(CO)o1
inactive: Potency [1] | Potency [2] | Potency [3] | Potency [5] | Potency [6] | Potency [7] | Potency [8] | Potency [9] | Potency [10] | Potency [11] | Potency [12] | outcome [13] | Potency [15] | outcome [16] | Potency [17]

Cc1cc(C)cc(O)c1
inactive: Potency [1] | Potency [2] | Potency [3] | Potency [4] | Potency [5] | Potency [6] | Potency [7] | Potency [8] | Potency [9] | Potency [10] | Potency [11] | Potency [12] | outcome [13] | Potency [14] | Potency [15] | outcome [16] | Potency [17]

c1ccc2[nH]cnc2c1
inactive: Potency [1] | Potency [2] | Potency [3] | Potency [4] | Potency [5] | Potency [6] | Potency [7] | Potency [9] | Potency [10] | Potency [11] | Potency [12] | outcome [13] | Potency [15]

CCCCCCCN
inactive: Potency [1] | Potency [2] | Potency [3] | Potency [4] | Potency [6] | Potency [7] | Potency [8] | Potency [9] | Potency [10] | Potency [11] | Potency [12] | outcome [13] | Potency [14] | outcome [16] | Potency [17]

N#CCc1ccccc1[N+](=O)[O-]
inactive: Potency [1] | Potency [2] | Potency [3] | Potency [4] | Potency [5] | Potency [6] | Potency [7] | Potency [8] | Potency [9] | Potency [10] | Potency [11] | Potency [12] | outcome [13] | Potency [15]

CNc1ccccc1
inactive: Potency [1] | Potency [2] | Potency [3] | Potency [4] | Potency [5] | Potency [6] | Potency [7] | Potency [9] | Potency [10] | Potency [11] | Potency [12] | outcome [13] | Potency [14] | Potency [15] | outcome [16] | Potency [17]

CC(=O)CC(C)C
inactive: Potency [1] | Potency [2] | Potency [3] | Potency [4] | Potency [5] | Potency [6] | Potency [7] | Potency [8] | Potency [9] | Potency [10] | Potency [11] | Potency [12] | outcome [13] | Potency [14] | Potency [15] | outcome [18]

CC(=O)c1cc(C)oc1C
inactive: Potency [1] | Potency [2] | Potency [3] | Potency [4] | Potency [5] | Potency [6] | Potency [7] | Potency [8] | Potency [9] | Potency [10] | Potency [11] | Potency [12] | outcome [13] | Potency [14] | Potency [15] | activation [19] -1.32%

CC/C(C)=N/O
inactive: Potency [1] | Potency [2] | Potency [3] | Potency [4] | Potency [5] | Potency [6] | Potency [7] | Potency [8] | Potency [10] | Potency [11] | Potency [12] | outcome [13] | Potency [14]

CCNS(=O)(=O)c1ccc(C)cc1
inactive: Potency [1] | Potency [3] | Potency [4] | Potency [6] | Potency [7] | Potency [8] | Potency [9] | Potency [10] | Potency [11] | Potency [12] | outcome [13] | Potency [14] | Potency [15] | outcome [16] | Potency [17]

O=C(Cl)c1cccc([N+](=O)[O-])c1
inactive: Potency [2] | Potency [4] | Potency [5] | Potency [6] | Potency [7] | Potency [8] | Potency [9] | Potency [10] | Potency [11] | Potency [12] | outcome [13] | Potency [14] | Potency [15] | outcome [16] | Potency [17]

CC(C)(O)CCC(C)(C)O
inactive: Potency [1] | Potency [2] | Potency [3] | Potency [4] | Potency [5] | Potency [6] | Potency [7] | Potency [8] | Potency [9] | Potency [10] | Potency [11] | Potency [12] | outcome [13] | Potency [14] | Potency [15] | outcome [16] | Potency [17]
